The AC50 is the concentration giving half of the maximal activity seen.

Calls of active or inactive are those of the source. The calls were made as follows: active = hit-call score of the fitted dose curve at least 0.9, where 1 is the maximum; inactive = score below 0.9.

Holding throughout (conditions): mRNA level, 48 h; actives raise or lower the signal
Read-out in experiment [1]: Bcl-2 (BID) gene, BID (gene 637)
The experiment can be described thus: LTEA_HepaRG_BID: Life Technologies and Expression Analysis (LTEA) Assay for Bcl-2 (BID) gene using HepaRG (AID 2283476). Put shortly: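 Duplicate 48 h treatments of HepaRG cells in serum-free induction medium spanned 100 uM downward in half-log steps, 0.5% DMSO. Transcript change quantified by qRT-PCR against three housekeeping genes, fitted up or down versus DMSO.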

Read-out in the next experiment: Caspase-3 (Homo sapiens) (UniProt P42574)
The experiment is described as follows: LTEA_HepaRG_CASP3: Life Technologies and Expression Analysis (LTEA) Assay for cysteine-aspartic acid protease (CASP3) using HepaRG (AID 2283477). The method in brief: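 Read-out is CASP3 mRNA level by TaqMan qRT-PCR in human HepaRG cells after 48 h chemical exposure. Eight half-log concentrations topping at 100 uM were tested in 0.5% DMSO; gain or loss was fitted relative to DMSO.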

Read-out in experiment [2]: Cytochrome P450 (CYP24A1), CYP24A1 (gene 1591)
The experiment is described as follows: LTEA_HepaRG_CYP24A1: Life Technologies and Expression Analysis (LTEA) Assay for Cytochrome P450 (CYP24A1) using HepaRG (AID 2283478). The method in brief:
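HepaRG, 48 h chemical exposure, 8-pt half-log CRC from 100 uM, 0.5% DMSO vehicle, duplicates. Endpoint: CYP24A1 mRNA by Fluidigm TaqMan qRT-PCR, normalized ACTB/GAPDH/POLR2A; gain/loss fit vs DMSO.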

Read-out in experiment [3]: Cytochrome P450 (CYP1A2), CYP1A2 (gene 1544)
The experiment is described as follows: LTEA_HepaRG_CYP1A2: Life Technologies and Expression Analysis (LTEA) Assay for Cytochrome P450 (CYP1A2) using HepaRG (AID 2283479). Put shortly:
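CYP1A2 transcript induction or loss, quantified by Fluidigm qRT-PCR against three housekeeping genes, was fitted bidirectionally against 0.5% DMSO controls. Human HepaRG cells received eight half-log concentrations from 100 uM over 48 h.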

Read-out in experiment [4]: cysteine-aspartic acid protease (CASP8), CASP8 (gene 841)
The experiment is described as follows: LTEA_HepaRG_CASP8: Life Technologies and Expression Analysis (LTEA) Assay for cysteine-aspartic acid protease (CASP8) using HepaRG (AID 2283480). The method in brief:
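Concentration-response in duplicate up to 100 uM (half-log steps, 0.5% DMSO) on differentiated HepaRG cultures for 48 h. Expression change of CASP8 mRNA is determined by TaqMan qRT-PCR with housekeeping-gene normalization.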

Read-out in experiment [5]: Cytochrome P450 (CYP2B6), CYP2B6 (gene 1555)
The experiment can be described thus: LTEA_HepaRG_CYP2B6: Life Technologies and Expression Analysis (LTEA) Assay for Cytochrome P450 (CYP2B6) using HepaRG (AID 2283481). Put shortly:
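HepaRG cells plated 48 h, switched to serum-free induction medium, then dosed 48 h (8 points, half-log from 100 uM, 0.5% DMSO). RNA isolated; CYP2B6 expression measured by qRT-PCR; gain or loss fitted relative to DMSO.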

Read-out in experiment [6]: Cytochrome P450 2C19 (Homo sapiens) (UniProt P33261)
The experiment is described as follows: LTEA_HepaRG_CYP2C19: Life Technologies and Expression Analysis (LTEA) Assay for CYP2C19 using HepaRG (AID 2283482). Put shortly:
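Transcript levels of CYP2C19 were quantified by qRT-PCR after HepaRG cells were treated for 48 hours with test chemicals up to 100 uM (eight half-log concentrations, 0.5% DMSO vehicle). Gain or loss of signal was fitted relative to DMSO.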

Read-out in another experiment: CYP2C8 (gene 1558)
The experiment can be described thus: LTEA_HepaRG_CYP2C8: Life Technologies and Expression Analysis (LTEA) Assay for CYP2C8 using HepaRG (AID 2283483). Put shortly: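 This is a transcriptional endpoint in HepaRG cultures: 48 h exposure, highest concentration 100 uM. CYP2C8 mRNA is quantified by TaqMan qRT-PCR.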

Read-out in a further experiment: CYP2C9 (gene 1559)
The experiment can be described thus: LTEA_HepaRG_CYP2C9: Life Technologies and Expression Analysis (LTEA) Assay for CYP2C9 using HepaRG (AID 2283484). The method in brief:
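Eight-point concentration-response (highest 100 uM, half-log dilutions) in HepaRG cells for 48 h; CYP2C9 expression by qRT-PCR normalized to ACTB, GAPDH, POLR2A. Bidirectional fit, DMSO baseline.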

Read-out in the next experiment: CYP2E1 (gene 1571)
The experiment can be described thus: LTEA_HepaRG_CYP2E1: Life Technologies and Expression Analysis (LTEA) Assay for CYP2E1 using HepaRG (AID 2283485). Put shortly: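 CYP2E1 transcript measured by Fluidigm qRT-PCR against three housekeeping genes in human HepaRG cells treated 48 h (top 100 uM, half-log steps, 0.5% DMSO vehicle). Gain or loss fitted relative to DMSO baseline.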

Read-out in a further experiment: CYP4A11 (gene 1579)
The experiment can be described thus: LTEA_HepaRG_CYP4A11: Life Technologies and Expression Analysis (LTEA) Assay for CYP4A11 using HepaRG (AID 2283486). The method in brief: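 HepaRG, 48 h chem exposure, 8 conc (100 uM top, half-log), 0.5% DMSO vehicle; qRT-PCR readout, housekeeping-gene normalized; bidirectional curve fit vs DMSO baseline.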

Read-out in experiment [7]: Cytochrome P450 3A4 (Homo sapiens) (UniProt P08684)
The experiment can be described thus: LTEA_HepaRG_CYP3A4: Life Technologies and Expression Analysis (LTEA) Assay for CYP3A4 using HepaRG (AID 2283487). Put shortly:
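In a human hepatic line (HepaRG), duplicate wells were treated 48 h with up to 100 uM chemical in half-log dilutions. Endpoint: CYP3A4 mRNA induction or loss relative to 0.5% DMSO vehicle, by qRT-PCR.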

Read-out in experiment [8]: DNA damage-inducible transcript 3 (DDIT3), DDIT3 (gene 1649)
The experiment can be described thus: LTEA_HepaRG_DDIT3: Life Technologies and Expression Analysis (LTEA) Assay for DNA damage-inducible transcript 3 (DDIT3) using HepaRG (AID 2283488). The method in brief:
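DDIT3 transcript was quantified by qRT-PCR with ACTB/GAPDH/POLR2A normalization after 48 h chemical treatment of differentiated HepaRG cells in 0.5% DMSO. Dosing was eight-point, half-log, top 100 uM, duplicate wells. Curves fitted bidirectionally versus DMSO.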

Read-out in experiment [9]: Pro-epidermal growth factor (Homo sapiens) (UniProt P01133)
The experiment is described as follows: LTEA_HepaRG_EGF: Life Technologies and Expression Analysis (LTEA) Assay for Epidermal growth factor (EGF) using HepaRG (AID 2283489). Put shortly:
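HepaRG, 48 h dosing, 100 uM top, half-log x8, 0.5% DMSO. Readout: TaqMan qRT-PCR (Fluidigm array), housekeeping-normalized. Gain or loss of signal fit vs DMSO.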

Read-out in experiment [10]: Early growth response protein 1 (EGR1) transcription factor, EGR1 (gene 1958)
The experiment can be described thus: LTEA_HepaRG_EGR1: Life Technologies and Expression Analysis (LTEA) Assay for Early growth response protein 1 (EGR1) transcription factor using HepaRG (AID 2283490). The method in brief:
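EGR1 expression change in human HepaRG after 48 h chemical exposure, assessed by housekeeping-normalized qRT-PCR; concentration-response up to 100 uM, fitted in both directions against DMSO controls.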

Read-out in experiment [11]: Ezrin (EZR), EZR (gene 7430)
The experiment can be described thus: LTEA_HepaRG_EZR: Life Technologies and Expression Analysis (LTEA) Assay for Ezrin (EZR) using HepaRG (AID 2283491). Put shortly: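 Gain or loss of EZR mRNA is scored relative to 0.5% DMSO in human HepaRG cultures treated 48 h with test chemicals in duplicate, eight half-log concentrations from 100 uM.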

Read-out in experiment [12]: Cytochrome P450 3A7 (Homo sapiens) (UniProt P24462)
The experiment is described as follows: LTEA_HepaRG_CYP3A7: Life Technologies and Expression Analysis (LTEA) Assay for CYP3A7 using HepaRG (AID 2283492). The method in brief: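 Human HepaRG liver cells, 48 h post-plating, switched to serum-free induction medium and exposed in duplicate for 48 h. Dosing: 100 uM top, half-log dilutions, 8 points, 0.5% DMSO vehicle. Read-out: CYP3A7 mRNA, gain or loss fitted against DMSO baseline.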

Read-out in a further experiment: CYP3A5 (gene 1577)
The experiment can be described thus: LTEA_HepaRG_CYP3A5: Life Technologies and Expression Analysis (LTEA) Assay for CYP3A5 using HepaRG (AID 2283493). The method in brief:
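mRNA levels were quantified by qRT-PCR on Fluidigm arrays and normalized to three housekeeping genes. Differentiated HepaRG cells received 48 h exposure (top 100 uM, half-log steps, 0.5% DMSO vehicle, duplicate); bidirectional fitting versus DMSO.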

Read-out in experiment [13]: Fatty Acid-Binding Protein 1 (FABP1), FABP1 (gene 2168)
The experiment is described as follows: LTEA_HepaRG_FABP1: Life Technologies and Expression Analysis (LTEA) Assay for Fatty Acid-Binding Protein 1 (FABP1) using HepaRG (AID 2283494). The method in brief:
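Values reflect bidirectional concentration-response fitting of FABP1 mRNA change against 0.5% DMSO controls. Human HepaRG cultures received eight half-log doses (top 100 uM) for 48 h; expression quantified by TaqMan qRT-PCR with housekeeping-gene normalization.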

Read-out in experiment [14]: Cytochrome P450 4A22 (Homo sapiens) (UniProt Q5TCH4)
The experiment can be described thus: LTEA_HepaRG_CYP4A22: Life Technologies and Expression Analysis (LTEA) Assay for Cytochrome P450 4A22 (CYP4A22) using HepaRG (AID 2283495). The method in brief: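 Readout is CYP4A22 transcript induction or loss, quantified by qRT-PCR and normalized to ACTB, GAPDH and POLR2A. Human HepaRG cells receive test chemicals for 48 h at eight half-log concentrations from 100 uM in 0.5% DMSO.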

Sequence of Caspase-3 (Homo sapiens) (P42574 whole entry, looked up): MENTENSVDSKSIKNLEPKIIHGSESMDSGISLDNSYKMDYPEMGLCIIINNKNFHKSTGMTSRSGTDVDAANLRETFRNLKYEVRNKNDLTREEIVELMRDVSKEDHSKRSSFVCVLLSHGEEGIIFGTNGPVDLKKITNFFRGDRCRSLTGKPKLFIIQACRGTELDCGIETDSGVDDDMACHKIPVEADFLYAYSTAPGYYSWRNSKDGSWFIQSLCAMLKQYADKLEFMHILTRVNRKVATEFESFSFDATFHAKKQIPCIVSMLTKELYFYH
Sequence of Cytochrome P450 3A4 (Homo sapiens) (P08684 whole entry, looked up): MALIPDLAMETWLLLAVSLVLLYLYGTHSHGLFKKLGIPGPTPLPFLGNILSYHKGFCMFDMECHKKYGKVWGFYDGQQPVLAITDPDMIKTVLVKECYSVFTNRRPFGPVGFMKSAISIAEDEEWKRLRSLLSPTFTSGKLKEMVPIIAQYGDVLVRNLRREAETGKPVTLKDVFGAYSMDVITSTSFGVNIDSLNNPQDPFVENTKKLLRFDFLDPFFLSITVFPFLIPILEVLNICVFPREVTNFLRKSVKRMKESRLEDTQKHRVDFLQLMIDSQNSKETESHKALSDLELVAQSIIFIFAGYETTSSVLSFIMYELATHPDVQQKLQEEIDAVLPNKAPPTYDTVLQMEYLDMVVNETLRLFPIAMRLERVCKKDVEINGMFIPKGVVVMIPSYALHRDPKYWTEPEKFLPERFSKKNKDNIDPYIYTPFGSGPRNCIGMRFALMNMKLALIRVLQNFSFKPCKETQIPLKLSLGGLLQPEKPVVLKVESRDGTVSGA
Sequence of Cytochrome P450 3A7 (Homo sapiens) (P24462 whole entry, looked up): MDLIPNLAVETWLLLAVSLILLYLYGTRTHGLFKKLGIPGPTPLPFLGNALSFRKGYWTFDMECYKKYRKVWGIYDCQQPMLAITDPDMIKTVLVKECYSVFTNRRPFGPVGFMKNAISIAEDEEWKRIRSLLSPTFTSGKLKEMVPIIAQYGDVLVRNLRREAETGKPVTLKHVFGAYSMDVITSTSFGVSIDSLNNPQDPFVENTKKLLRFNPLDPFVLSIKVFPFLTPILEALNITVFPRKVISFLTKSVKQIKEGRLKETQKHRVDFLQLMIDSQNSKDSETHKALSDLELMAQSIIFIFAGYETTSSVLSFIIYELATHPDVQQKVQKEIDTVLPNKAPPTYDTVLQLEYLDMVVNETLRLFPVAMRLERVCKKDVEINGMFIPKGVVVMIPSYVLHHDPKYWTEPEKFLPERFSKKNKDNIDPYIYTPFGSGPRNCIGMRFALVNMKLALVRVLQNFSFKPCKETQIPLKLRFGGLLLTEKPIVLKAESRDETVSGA
Sequence of Cytochrome P450 2C19 (Homo sapiens) (P33261 whole entry, looked up): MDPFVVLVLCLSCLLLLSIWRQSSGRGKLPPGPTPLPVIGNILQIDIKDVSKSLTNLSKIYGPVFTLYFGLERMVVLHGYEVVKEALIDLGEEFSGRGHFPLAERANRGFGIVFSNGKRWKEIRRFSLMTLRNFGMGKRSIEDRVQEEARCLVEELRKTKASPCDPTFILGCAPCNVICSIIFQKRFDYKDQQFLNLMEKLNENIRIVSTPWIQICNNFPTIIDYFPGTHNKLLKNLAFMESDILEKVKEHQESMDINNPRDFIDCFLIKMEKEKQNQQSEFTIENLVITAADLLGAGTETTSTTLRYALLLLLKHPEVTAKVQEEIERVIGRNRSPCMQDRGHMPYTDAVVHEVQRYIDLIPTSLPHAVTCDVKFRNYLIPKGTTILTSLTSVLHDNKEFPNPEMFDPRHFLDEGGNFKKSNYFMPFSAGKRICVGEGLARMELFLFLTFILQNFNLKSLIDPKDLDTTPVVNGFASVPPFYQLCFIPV

For the molecule `O=C(NS(=O)(=O)/C=C/c1ccccc1)c1ccc(F)cc1Cl`, the molecule was called inactive (in [1]; with Caspase-3 (Homo sapiens); in [2]; in experiment [3]; in experiment [4]; with CYP2C8 (gene 1558)). Also, the molecule was called inactive (in the experiment with CYP2C9 (gene 1559); with CYP4A11 (gene 1579); in [8]; in [9]; in experiment [10]; in [11]). Further, the molecule was called inactive (with CYP3A5 (gene 1577); in experiment [14]). Also, the AC50 in experiment [5] is 0.459 µM (active); in [6], 2.51 µM (active); in the experiment with CYP2E1 (gene 1571), 22.3 µM (active); in [7] it was 11.3 µM (active); in experiment [12] it was 28.7 µM (active); in [13] it was 2.67 µM (active).

On to `Nc1nc2ncc(CNc3ccc(C(=O)N[C@@H](CCC(=O)O)C(=O)O)cc3)nc2c(=O)[nH]1`, for which the call (in experiment [1]; with Caspase-3 (Homo sapiens); in experiment [2]; in experiment [3]; in experiment [4]; in experiment [5]) was inactive. Moreover, the outcome (in [6]; in the experiment with CYP2C8 (gene 1558); in the experiment with CYP2C9 (gene 1559); with CYP2E1 (gene 1571); in the experiment with CYP4A11 (gene 1579); in [7]) was inactive. For the same molecule, the result (in experiment [8]; in [9]; in experiment [10]; in experiment [11]; in [12]; with CYP3A5 (gene 1577)) was inactive. Besides, the molecule was classed as inactive in experiment [13] and in [14].

With `COC(=O)c1c(Cl)c(Cl)c(C(=O)OC)c(Cl)c1Cl`, the outcome (in [1]; with Caspase-3 (Homo sapiens); in [2]; in experiment [3]; in [4]; in experiment [5]) was inactive. Besides, the molecule was called inactive (in experiment [6]; in the experiment with CYP2C8 (gene 1558); in the experiment with CYP2C9 (gene 1559); in the experiment with CYP2E1 (gene 1571); in the experiment with CYP4A11 (gene 1579); in [7]). For the same molecule, the molecule was called inactive (in [8]; in [9]; in experiment [10]; in [11]; in experiment [12]; with CYP3A5 (gene 1577)). Moreover, the molecule was classed as inactive in experiment [13] and in experiment [14].
